The whole screen tested about 63,000 compounds, of which about 1,100 (1.7%) were called active. Rule as the data show it: active = cytotoxicity above about 50%; inactive = the rest. This excerpt belongs to a sample that is enriched for actives. Results with a measured potency or affinity are listed apart.
assay: HPDE-C7 pancreatic duct cell viability loss – fluorescence, HTS (AID 430); conditions: HPDE-C7 pancreatic duct cells viability, at 10 µM, hits give high values;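 also: cells exposed to compound for 48 hours before viability readout; 0% = vehicle and 100% = reference cytotoxic drug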

Row | Structure (SMILES) | cytotoxicity
1 | CCN(CC)S(=O)(=O)c1ccc(Nc2cc(C)nc3ncnn23)cc1 | -2.7% (inactive)
2 | Cc1ccc(Cl)cc1N1CCN(C(=O)c2cn(C)c(=O)c3c2c2ccccc2n3C)CC1 | 93.1% (active)
3 | Oc1ccccc1-c1nnc(COc2ccc(Cl)cc2Cl)o1 | 35.9% (inactive)
4 | Cc1noc(C(=O)Nc2sc3c(c2C#N)CCC3)c1Cl | 19% (inactive)
5 | COC(=O)CS(=O)(=O)c1nnc([C@H](Cc2ccccc2)NC(=O)OC(C)(C)C)o1 | -7.1% (inactive)
6 | COc1ccc(-n2c(SCC(=O)c3c(N)n(C)c(=O)n(C)c3=O)nc3ccccc32)cc1 | 6.1% (inactive)
7 | O=C(COC(=O)C1COc2ccccc2O1)NC(=O)NC1CCCC1 (centres undefined) | -11.8% (inactive)
8 | Cc1ccc2[nH]c3c(N4CCOCC4)ncnc3c2c1 | 5.1% (inactive)
9 | CCOC(=O)c1cc(C)n(CCc2ccccc2)c1C | -7.6% (inactive)
10 | CC(C)N(Cc1ccccc1)S(=O)(=O)N(C)C | -7.9% (inactive)
11 | CCC(C)n1cnc2c(c1=O)c1nc3ccccc3nc1n2-c1ccc2c(c1)OCCO2 (centres undefined) | -13.4% (inactive)
12 | Cc1ccc(Cl)cc1N1CCN(C(=O)C2CCN(c3nnc(-n4cccc4)s3)CC2)CC1 | 43.7% (inactive)
13 | CCOC(=O)c1[nH]c2ccc(Br)cc2c1NC(=O)CCN1CCCCC1 | 0.6% (inactive)
14 | Cc1oc(C(=O)O)cc1CSc1nnc(-c2ccccc2)n1C | -2.3% (inactive)
15 | Cc1c(-c2nc(N)nc(Nc3ccccc3)n2)oc2ccccc12 | 52.8% (active)
16 | COc1cc(C2=NOC(C(=O)NCc3ccco3)C2)cc(OC)c1OC (centres undefined) | 32.6% (inactive)
17 | CC(=O)Nc1ccc(S(=O)(=O)N2CCN(c3cc(C)nc4ccccc34)CC2)cc1 | 2.1% (inactive)
18 | COc1cc2c(C#N)c(N3CCN(c4ccccc4OC)CC3)nc(N)c2c(N)n1 | 54.8% (active)
19 | COn1cnnc1-c1ccccc1 | -8.8% (inactive)
20 | Cn1c(=O)c(=O)n(C)c2cc(S(=O)(=O)N3CCN(c4cccc(C(F)(F)F)c4)CC3)ccc21 | 71.5% (active)
21 | Cc1cccc2cc(CN(CC3CCCO3)C(=O)NC3CCCCC3)c(=O)[nH]c12 (centres undefined) | -7.6% (inactive)
22 | CC1=C(C(=O)Nc2ccccn2)C(c2ccc(F)cc2)n2ncnc2N1 (centres undefined) | -6% (inactive)
23 | COc1cc2c(=O)n(Cc3ccccc3)c(=O)n(CC(=O)C(C)(C)C)c2cc1OC | -17.8% (inactive)
24 | O=C(CN1C(=O)CSc2ccccc21)NCCC1=CCCCC1 | -11% (inactive)
25 | COc1ccccc1CNC(=O)c1cc2c(=O)n(C)c3ccccc3c2n1C | 15.2% (inactive)

Row | Structure (SMILES) | cytotoxicity
26 | Clc1ccc(-n2nnnc2Sc2ncnc3sccc23)cc1 | 4.6% (inactive)
27 | CCOC(=O)N1CCN(C(=O)c2cn(-c3ccc(C)c(C)c3)c(=O)c3ccccc23)CC1 | -9.4% (inactive)
28 | Cc1ccc(-c2nsc3c(N4CCN(C(=O)c5ccco5)CC4)ncnc23)cc1 | -21.7% (inactive)
29 | CCN(CC)CCNC(=O)c1c(C)oc2cc(Br)c(OC)cc12 | 1.8% (inactive)
30 | Cc1ccc2c(C)nc(Nc3nc(CSc4nnnn4-c4ccccc4)cc(=O)[nH]3)nc2c1 | 51% (active)
31 | Cn1c(=O)c(NCCO)c2c3c(cccc31)C(=O)c1ccccc1-2 | -8.4% (inactive)
32 | CCOc1cc(NC(=O)c2ccco2)c(OCC)cc1NC(=O)c1cc(OC)c(OC)c(OC)c1 | 14.4% (inactive)
33 | COc1ccccc1-c1cc(C(F)(F)F)nc(N2CCOCC2)n1 | -5.9% (inactive)
34 | COc1cccc(C2=CC(c3cccc(OC)c3OC(F)F)n3nnnc3N2)c1 (centres undefined) | -21.2% (inactive)
35 | CCOC(=O)c1c(C)c(C(=O)Nc2ccc(N(C)C)cc2)c(C)n1CC | 54.2% (active)
36 | O=C(NCc1ccco1)c1cccc(NC(=O)c2ccccc2)c1 | 10.1% (inactive)
37 | COc1ccc(CNC(=O)C2CCCN(S(=O)(=O)c3cnc[nH]3)C2)cc1 (centres undefined) | -4.6% (inactive)
38 | COc1ccccc1-c1cc(C(=O)Nc2cccnc2)no1 | 79.8% (active)
39 | Cc1nnc2sc(-c3cc4ccccc4o3)nn12 | 5.6% (inactive)
40 | COc1cc(C(=O)Nc2nc3ccccc3[nH]2)cc(OC)c1OC | -19.5% (inactive)
41 | COc1ccc(S(=O)(=O)N2CCOCC2)c(Cl)c1Cl | -17.3% (inactive)
42 | C=CCn1c(N)c(C(=O)OC(C)(C)C)c2nc3ccccc3nc21 | 8.7% (inactive)
43 | COc1cc(S(=O)(=O)N2CCN3CCCC3C2)ccc1-n1cnnn1 (centres undefined) | 5.7% (inactive)
44 | CCCCS(=O)(=O)NC1=NCN(CCO)CN1 | -7.4% (inactive)
45 | COc1ccc(NC(=O)C2CC(c3ccc(OC)c(OC)c3)=NO2)cc1OC (centres undefined) | -6.6% (inactive)
46 | COc1ccc(CC(=O)Nc2ccc(-c3noc(-c4cccc(OC)c4)n3)cc2)cc1 | 1% (inactive)
47 | COc1cccc(C(=O)N2CCN(c3ncccn3)CC2)c1 | 1.5% (inactive)
48 | C=CCOC(=O)c1[nH]c2c(c1C)C(=O)CC(c1cc(OC)c(OC)c(OC)c1)C2 (centres undefined) | -23.8% (inactive)
49 | O=C(O)C1CCCN(S(=O)(=O)c2ccc(F)cc2)C1 (centres undefined) | -13.4% (inactive)
50 | Cc1ccc(OCC(=O)N2CCN(C3=NS(=O)(=O)c4ccccc43)CC2)cc1 | 0.8% (inactive)

Row | Structure (SMILES) | cytotoxicity
51 | c1coc(-c2nc3ccccc3nc2-c2ccco2)c1 | -5.7% (inactive)
52 | CCCn1nc(NC(=O)c2cccs2)c2cc3cc(OC)ccc3nc21 | -7.4% (inactive)
53 | Cn1c(=O)c(C(=O)NC2CCCCCCC2)c(O)c2ccccc21 | 9.6% (inactive)
54 | CCc1oc2ccccc2c1C(=O)CCN1CCCCC1 | -17.7% (inactive)
55 | O=C(c1cc(S(=O)(=O)N2CCCCC2)c(Cl)cc1N1CCOCC1)N1CCOCC1 | -5.8% (inactive)
56 | c1ccc(-c2ccc(-c3ccccn3)nn2)nc1 | 0.9% (inactive)
57 | COc1ccc(OC)c(NC(=O)CN(c2ccc(C)cc2)S(=O)(=O)c2c(C)noc2C)c1 | 4.3% (inactive)
58 | C=CCNc1oc(Cc2cccc3ccccc23)nc1C#N | -12% (inactive)
59 | COC(=O)c1cc(Cc2ccc(N)c(C(=O)OC)c2)ccc1N | 1.9% (inactive)
60 | COc1ccc(OC)c2sc(NC(=O)CCS(=O)(=O)c3ccccc3)nc12 | -0.4% (inactive)
61 | Oc1ccc2c(c1)oc1cc(O)ccc12 | 56.4% (active)
62 | Cc1nn(C)c(C)c1S(=O)(=O)NC1CCCc2ccccc21 (centres undefined) | -10% (inactive)
63 | O=S(=O)(/C=C/c1ccccc1)n1cnc2ccccc21 | 22.4% (inactive)
64 | Cc1c(-c2nc(N)nc(Nc3ccc(F)cc3)n2)oc2ccccc12 | 6.3% (inactive)
65 | COc1cc(C(=O)N2CCN(c3cc(Cl)ccc3Cl)CC2)cc(OC)c1OC | 64.3% (active)
66 | OCCNc1nc(Nc2ccccc2)nc(Nc2ccccc2)n1 | 2.2% (inactive)
67 | CC1(C)CC(=O)C2=C(C1)Oc1ncn(CCCn3ccnc3)c(=N)c1C2c1ccccc1 (centres undefined) | 5.8% (inactive)
68 | CCCN(S(=O)(=O)c1ccc(OCC)cc1)S(=O)(=O)c1cccs1 | -20.2% (inactive)
69 | CCCOc1c(OC)cccc1C1CC(=O)Nc2cc3c(cc21)OCO3 (centres undefined) | 12.7% (inactive)
70 | Cn1c(=O)c(-c2ccccc2)nn2c3ccccc3nc12 | -4.7% (inactive)
71 | Oc1ccc2ccccc2c1/C=N/n1cnnc1 | 10.5% (inactive)
72 | O=c1c2cccc3c2c(nn1CN1CCOCC1)-c1ccccc1-3 | 53% (active)
73 | CCOc1ccc2[nH]c(=O)c(CN(Cc3cccs3)Cc3nnnn3C(C)(C)CC)cc2c1 | 12.9% (inactive)
74 | OCCNCC(O)Cn1ccc2ccccc21 (centres undefined) | -15.1% (inactive)
75 | Clc1ccc(C2=Nn3c(nnc3-c3n[nH]c4c3CCC4)SC2)cc1 | 46.1% (inactive)

Row | Structure (SMILES) | cytotoxicity
76 | CC(C)C(=O)Nc1ccc(NC(=O)c2cccc(F)c2)cn1 | -7.5% (inactive)
77 | CC(C)OC(=O)CC(=O)CSc1nc2c(cc1C#N)CCC2 | 49.9% (inactive)
78 | COc1ccccc1-n1c(SCC(=O)N2CCCCC2)nc2cccnc21 | -11.8% (inactive)
79 | CCOC(=O)CSC1=C(C#N)C(c2ccc(C)o2)CC(=O)N1 (centres undefined) | 68.5% (active)
80 | Cc1nc(N2CCCC2)c2nnn(Cc3ccccc3Cl)c2n1 | -10.9% (inactive)
81 | COc1ccc2cc3cc(C(=O)Nc4ccc5c(c4)OCCO5)oc3nc2c1 | 2% (inactive)
82 | COc1ccc(Oc2cn[nH]c2-c2ccc(O)cc2O)cc1 | 9.4% (inactive)
83 | CCOC(=O)C1CCCN(CC(=O)NC2=Nc3ccccc3N=C(C)C2c2ccccc2)C1 (centres undefined) | 3.8% (inactive)
84 | CN1/C(=C\C(=O)C(F)F)C(C)(C)c2ccccc21 | -24.8% (inactive)
85 | Cc1cc(NCCCN2CCOCC2)n2ncc(-c3ccc(Cl)cc3)c2n1 | 11.9% (inactive)
86 | COc1cc(C(=O)Nc2cccc(-c3nncn3C)c2)cc(OC)c1OC | -13.4% (inactive)
87 | Cc1cccc(-c2nnn(CC/C(N)=N/O)n2)c1 | 2.8% (inactive)
88 | COc1ccc2c(c1)C1(Nc3ccccc3C(=O)N1c1ccccc1)C(=O)N2 (centres undefined) | -14.8% (inactive)
89 | Cc1cccc(NC(=O)N2CCC(NC(=O)c3ccccc3C)CC2)c1 | 2.1% (inactive)
90 | COC(=O)C1(C)NC(c2cccs2)C2C(=O)N(c3ccc(F)cc3)C(=O)C21 (centres undefined) | 3.3% (inactive)
91 | COc1ccc(-c2nc(C(N)=O)c3[nH]c(=O)n(-c4ccccc4OC)c3n2)c(OC)c1 | -6.2% (inactive)
92 | COc1ccccc1OCc1nc2c3c(-c4ccccc4)c(-c4ccccc4)oc3ncn2n1 | 7.7% (inactive)
93 | CCC(C)N(C(=O)Cn1nnc2ccccc21)C(C(=O)NCc1ccco1)c1cccc(OC)c1 (centres undefined) | -10.2% (inactive)
94 | O=S(=O)(Nc1ccc2c(c1)OCO2)c1cccs1 | 15.6% (inactive)
95 | CC(=O)Nc1ccc(-c2cn3ccsc3n2)cc1 | 10.2% (inactive)
96 | CSc1nnc2n(-c3ccccc3)c(=O)c3c4c(sc3n12)CCC4 | 11.5% (inactive)
97 | CC(C)C(=O)NC(c1ccco1)c1ccc2cccnc2c1O (centres undefined) | -17.7% (inactive)
98 | O=C(Nc1ccccn1)c1ccc2ccccc2n1 | -1.6% (inactive)
99 | N#Cc1c(/N=C/c2ccco2)oc(-c2ccccc2)c1-c1ccccc1 | 70% (active)
